The supplement of paper PMC10849652
About 8,800 targets were measured; listed, in parts, are those with a hit and a random draw of the rest. About 0.5% of all pairs of compound and target were hits. Values without a mark were called inactive.

Experiments:
Assay in all cases: log2 fold change, soluble protein after heating vs DMSO (PISA); higher = thermal stabilisation; K562 lysate, 10 uM; active = over 0.2 and 3.5 SD of the protein, either way, in both replicates (recomputed)
erlotinib = compound: C#Cc1cccc(Nc2ncnc3cc(OCCOC)c(OCCOC)cc23)c1 [erlotinib]
Procedure, shortened: (§1)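 K562 pellets were dounce-homogenised in PBS pH 7.4 with 1 mM MgCl2, and the crude extract at 1 mg/mL protein was treated with 10 μM compound for 30 min. Aliquots were heated for 3 min across 48°C-58°C, pooled, and brought to 0.5% NP-40 at 4°C; soluble protein was the supernatant after 21,000xg for 90 min. Soluble protein was quantified by TMTpro 16plex LC-MS/MS with channel sums equalised, and reported as log2 fold change in thermal stability against DMSO controls, with values from duplicates.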

[1] = compound: C/C(=N\NC(=O)C1=CC(=CC=C1)S(=O)(=O)N2CCOCC2)/C3=C(C=CC(=C3)Cl)O
Procedure, shortened: as §1

[2] = compound: C1=CC(=CC=C1C2=NC3=C(N2)C=C(C=C3)C(=O)N)OC4=CC=C(C=C4)Cl
Procedure, shortened: as §1

[3] = compound: C1=CC2=C(C=CC(=C2)/C=C\3/C(=O)NC(=NCC4=CC=CS4)S3)N=C1
Procedure, shortened: as §1

[4] = compound: C1=CC2=NC=CN=C2C=C1/C=C/3\C(=O)NC(=O)S3
Procedure, shortened: as §1

[5] = compound: C1=CC=C(C=C1)C2=NC(=C(N2)C3=CC=NC=C3)C4=CC(=C(C=C4)Cl)O
Procedure, shortened: as §1

[6] = compound: C1=CC=C2C(=C1)C3=NNC4=CC=CC(=C43)C2=O
Procedure, shortened: as §1

[7] = compound: C1CCN(C1)C(=O)NC2=CC=CC(=C2)NC3=NC=C(C(=N3)NCCC4=CN=CN4)Br
Procedure, shortened: as §1

[8] = compound: C1CN(CCC1(CC2=CC=C(C=C2)Cl)N)C3=NC=NC4=C3C=CN4
Procedure, shortened: as §1

IRAK-1-4 Inhibitor I = compound: C1COCCN1CCN2C3=CC=CC=C3N=C2NC(=O)C4=CC(=CC=C4)[N+](=O)[O-] [IRAK-1-4 Inhibitor I]
Procedure, shortened: as §1

ibrutinib = compound: C=CC(=O)N1CCC[C@@H](n2nc(-c3ccc(Oc4ccccc4)cc3)c3c(N)ncnc32)C1 [ibrutinib]
Procedure, shortened: as §1

[9] = compound: CC(=O)c1cnc2ccc(-c3cc(Cl)c(O)c(Cl)c3)nc2c1N[C@H]1CC[C@H](CN(C)C)CC1
Procedure, shortened: as §1

ralimetinib = compound: CC(C)(C)Cn1c(N)nc2ccc(-c3[nH]c(C(C)(C)C)nc3-c3ccc(F)cc3)nc21 [ralimetinib]
Procedure, shortened: as §1

[10] = compound: CC(C)(O)CC(=O)NCCn1ccc2ncnc(Nc3ccc(Oc4cccc(C(F)(F)F)c4)c(Cl)c3)c21
Procedure, shortened: as §1

[11] = compound: CC(C)C1=C2N=C(C=C(N2N=C1)NCC3=CC=CC=C3)NCCCCCCN
Procedure, shortened: as §1

[12] = compound: CC1=C(C(CC(=O)N1)C2=CC=C(C=C2)C(F)(F)F)C(=O)NC3=C(C=C4C(=C3)C=NN4)F
Procedure, shortened: as §1

[13] = compound: CC1=C(C2=C(C=C1)C(=O)C3=CC=CC=C3N2CCCN)C
Procedure, shortened: as §1

[14] = compound: CC1=C(C=C(C=C1)NC(=O)C2=CC(=CC=C2)C(C)(C)C#N)NC3=CC4=C(C=C3)N=CN(C4=O)C
Procedure, shortened: as §1

[15] = compound: CC1=C(C=C(C=C1)NC(=O)C2=CC(=CC=C2)N(C)C)NC(=O)C3=CC=C(C=C3)O
Procedure, shortened: as §1

[16] = compound: CC1=CC=C(C=C1)SC2=C3C=C(SC3=CN=C2)C(=O)N
Procedure, shortened: as §1

UniProt O00763, sequence (O00763 whole entry, looked up): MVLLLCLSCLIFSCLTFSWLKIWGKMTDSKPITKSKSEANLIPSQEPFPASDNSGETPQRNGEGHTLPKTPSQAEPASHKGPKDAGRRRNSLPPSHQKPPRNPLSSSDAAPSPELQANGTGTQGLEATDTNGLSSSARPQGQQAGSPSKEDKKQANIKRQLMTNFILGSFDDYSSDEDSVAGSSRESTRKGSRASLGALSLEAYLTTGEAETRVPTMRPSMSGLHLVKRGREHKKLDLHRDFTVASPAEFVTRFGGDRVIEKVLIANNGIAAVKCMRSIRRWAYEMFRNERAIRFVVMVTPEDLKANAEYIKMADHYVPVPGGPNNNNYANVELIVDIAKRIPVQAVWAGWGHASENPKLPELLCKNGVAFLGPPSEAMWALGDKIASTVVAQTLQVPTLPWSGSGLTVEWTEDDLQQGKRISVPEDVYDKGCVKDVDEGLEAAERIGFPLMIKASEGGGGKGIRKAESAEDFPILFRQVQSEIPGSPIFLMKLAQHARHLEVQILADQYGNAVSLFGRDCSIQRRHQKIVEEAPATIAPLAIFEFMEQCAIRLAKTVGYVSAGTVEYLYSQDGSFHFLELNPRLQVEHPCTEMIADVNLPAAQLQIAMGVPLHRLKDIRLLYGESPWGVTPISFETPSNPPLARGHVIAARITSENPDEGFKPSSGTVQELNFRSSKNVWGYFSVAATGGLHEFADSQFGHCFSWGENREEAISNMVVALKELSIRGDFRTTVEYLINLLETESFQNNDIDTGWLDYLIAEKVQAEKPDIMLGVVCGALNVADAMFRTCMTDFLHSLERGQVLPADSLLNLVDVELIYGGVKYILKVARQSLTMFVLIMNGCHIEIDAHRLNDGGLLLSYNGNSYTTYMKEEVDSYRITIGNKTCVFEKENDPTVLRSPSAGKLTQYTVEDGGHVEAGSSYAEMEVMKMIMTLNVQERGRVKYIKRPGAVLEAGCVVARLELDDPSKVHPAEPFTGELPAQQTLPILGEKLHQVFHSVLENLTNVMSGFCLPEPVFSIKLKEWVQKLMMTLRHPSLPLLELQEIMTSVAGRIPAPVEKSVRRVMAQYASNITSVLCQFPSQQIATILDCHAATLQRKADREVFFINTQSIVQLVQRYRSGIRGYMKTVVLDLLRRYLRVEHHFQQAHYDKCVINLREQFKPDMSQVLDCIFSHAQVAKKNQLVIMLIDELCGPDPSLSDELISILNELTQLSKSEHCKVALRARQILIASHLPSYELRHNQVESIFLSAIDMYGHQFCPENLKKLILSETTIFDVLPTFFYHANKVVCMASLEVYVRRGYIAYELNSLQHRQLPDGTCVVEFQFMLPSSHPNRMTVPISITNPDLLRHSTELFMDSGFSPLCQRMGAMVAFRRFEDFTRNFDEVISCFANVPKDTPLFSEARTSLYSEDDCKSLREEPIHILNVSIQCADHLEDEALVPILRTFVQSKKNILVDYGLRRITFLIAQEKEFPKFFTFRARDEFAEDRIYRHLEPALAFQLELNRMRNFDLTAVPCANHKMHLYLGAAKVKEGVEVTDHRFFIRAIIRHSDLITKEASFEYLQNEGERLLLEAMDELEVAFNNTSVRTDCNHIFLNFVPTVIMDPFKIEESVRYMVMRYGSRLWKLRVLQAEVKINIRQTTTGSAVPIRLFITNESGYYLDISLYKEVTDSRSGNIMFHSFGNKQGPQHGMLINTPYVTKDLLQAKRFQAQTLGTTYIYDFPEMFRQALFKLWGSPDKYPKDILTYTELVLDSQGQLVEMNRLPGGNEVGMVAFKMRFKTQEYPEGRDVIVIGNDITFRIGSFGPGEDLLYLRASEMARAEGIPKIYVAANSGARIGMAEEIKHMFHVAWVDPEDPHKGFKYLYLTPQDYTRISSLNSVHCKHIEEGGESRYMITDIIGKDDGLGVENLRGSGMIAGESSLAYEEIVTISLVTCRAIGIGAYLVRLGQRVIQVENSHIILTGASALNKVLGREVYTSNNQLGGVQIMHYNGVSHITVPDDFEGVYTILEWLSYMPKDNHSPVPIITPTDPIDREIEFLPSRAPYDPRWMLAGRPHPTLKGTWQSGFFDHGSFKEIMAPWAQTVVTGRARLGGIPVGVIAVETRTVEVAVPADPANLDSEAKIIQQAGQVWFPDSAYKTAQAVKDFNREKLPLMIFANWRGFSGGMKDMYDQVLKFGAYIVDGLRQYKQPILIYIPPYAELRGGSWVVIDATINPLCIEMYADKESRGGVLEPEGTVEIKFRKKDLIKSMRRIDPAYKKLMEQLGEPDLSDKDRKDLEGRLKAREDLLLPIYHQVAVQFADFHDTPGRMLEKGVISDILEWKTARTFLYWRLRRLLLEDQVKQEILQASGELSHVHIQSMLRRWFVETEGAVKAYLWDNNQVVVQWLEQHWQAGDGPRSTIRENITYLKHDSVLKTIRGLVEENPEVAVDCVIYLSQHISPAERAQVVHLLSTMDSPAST
UniProt Q9BR61, sequence (Q9BR61 whole entry, looked up): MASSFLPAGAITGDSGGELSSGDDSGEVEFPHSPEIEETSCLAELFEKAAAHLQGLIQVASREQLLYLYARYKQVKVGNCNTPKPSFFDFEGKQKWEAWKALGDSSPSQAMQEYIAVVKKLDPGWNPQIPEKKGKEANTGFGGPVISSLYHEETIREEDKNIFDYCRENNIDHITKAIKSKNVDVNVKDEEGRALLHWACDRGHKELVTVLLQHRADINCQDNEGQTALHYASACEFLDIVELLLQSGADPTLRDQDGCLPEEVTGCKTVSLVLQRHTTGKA
UniProt Q9UG63, sequence (Q9UG63 whole entry, looked up): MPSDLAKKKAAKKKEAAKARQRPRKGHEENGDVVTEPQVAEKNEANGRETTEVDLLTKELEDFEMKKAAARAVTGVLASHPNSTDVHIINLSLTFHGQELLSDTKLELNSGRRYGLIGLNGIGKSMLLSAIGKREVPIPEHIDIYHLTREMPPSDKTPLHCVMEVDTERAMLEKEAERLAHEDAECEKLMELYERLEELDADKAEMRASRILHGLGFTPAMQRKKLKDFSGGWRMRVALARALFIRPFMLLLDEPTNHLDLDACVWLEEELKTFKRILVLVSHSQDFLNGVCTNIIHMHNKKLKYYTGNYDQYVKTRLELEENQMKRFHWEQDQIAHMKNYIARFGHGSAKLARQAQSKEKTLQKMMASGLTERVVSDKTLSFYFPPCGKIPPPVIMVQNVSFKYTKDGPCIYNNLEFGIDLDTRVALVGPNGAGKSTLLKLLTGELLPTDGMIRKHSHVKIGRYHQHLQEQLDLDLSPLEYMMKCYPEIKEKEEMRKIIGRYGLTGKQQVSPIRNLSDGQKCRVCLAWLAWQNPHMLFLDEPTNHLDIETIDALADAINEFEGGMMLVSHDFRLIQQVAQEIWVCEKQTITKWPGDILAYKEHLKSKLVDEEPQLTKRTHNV
UniProt Q9H1I8, sequence (Q9H1I8 whole entry, looked up): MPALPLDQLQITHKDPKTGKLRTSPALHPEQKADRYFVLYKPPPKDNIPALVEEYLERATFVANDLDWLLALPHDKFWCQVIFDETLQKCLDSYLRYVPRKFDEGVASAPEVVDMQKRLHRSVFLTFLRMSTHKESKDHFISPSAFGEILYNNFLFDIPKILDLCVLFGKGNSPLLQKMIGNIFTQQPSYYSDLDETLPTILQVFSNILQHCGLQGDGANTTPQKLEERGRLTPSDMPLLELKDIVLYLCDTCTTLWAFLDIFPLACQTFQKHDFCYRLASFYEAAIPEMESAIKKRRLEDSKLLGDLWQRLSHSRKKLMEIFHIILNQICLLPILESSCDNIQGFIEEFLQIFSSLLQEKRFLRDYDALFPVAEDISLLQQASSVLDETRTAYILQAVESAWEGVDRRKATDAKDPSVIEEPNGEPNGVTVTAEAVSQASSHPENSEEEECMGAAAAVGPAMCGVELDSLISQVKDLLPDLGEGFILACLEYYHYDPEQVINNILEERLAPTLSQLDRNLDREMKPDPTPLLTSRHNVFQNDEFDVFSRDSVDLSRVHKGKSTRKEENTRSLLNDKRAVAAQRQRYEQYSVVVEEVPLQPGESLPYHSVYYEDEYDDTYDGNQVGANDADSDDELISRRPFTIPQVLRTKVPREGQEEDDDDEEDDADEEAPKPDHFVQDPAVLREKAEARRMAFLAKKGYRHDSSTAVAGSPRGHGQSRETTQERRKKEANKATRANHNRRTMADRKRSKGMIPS
UniProt P27695, sequence (P27695 whole entry, looked up): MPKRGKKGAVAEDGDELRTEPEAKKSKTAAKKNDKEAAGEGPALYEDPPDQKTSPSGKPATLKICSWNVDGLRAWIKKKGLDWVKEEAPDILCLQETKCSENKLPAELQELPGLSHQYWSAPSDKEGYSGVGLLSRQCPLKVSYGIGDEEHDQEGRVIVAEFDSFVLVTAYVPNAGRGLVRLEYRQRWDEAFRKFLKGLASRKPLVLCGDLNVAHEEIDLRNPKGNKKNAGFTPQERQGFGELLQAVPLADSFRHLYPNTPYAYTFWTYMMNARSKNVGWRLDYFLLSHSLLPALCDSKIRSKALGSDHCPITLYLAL
UniProt P42330, sequence (P42330 whole entry, looked up): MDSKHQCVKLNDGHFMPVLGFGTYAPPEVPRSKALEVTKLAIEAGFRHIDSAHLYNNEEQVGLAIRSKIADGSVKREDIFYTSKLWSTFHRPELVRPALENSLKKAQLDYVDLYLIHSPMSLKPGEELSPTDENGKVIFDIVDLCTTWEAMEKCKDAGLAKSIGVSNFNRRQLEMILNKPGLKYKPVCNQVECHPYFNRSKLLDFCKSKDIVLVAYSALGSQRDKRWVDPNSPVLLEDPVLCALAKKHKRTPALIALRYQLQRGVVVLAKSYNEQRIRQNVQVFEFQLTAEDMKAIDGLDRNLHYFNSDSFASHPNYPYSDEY
UniProt Q96GS6, sequence (Q96GS6 whole entry, looked up): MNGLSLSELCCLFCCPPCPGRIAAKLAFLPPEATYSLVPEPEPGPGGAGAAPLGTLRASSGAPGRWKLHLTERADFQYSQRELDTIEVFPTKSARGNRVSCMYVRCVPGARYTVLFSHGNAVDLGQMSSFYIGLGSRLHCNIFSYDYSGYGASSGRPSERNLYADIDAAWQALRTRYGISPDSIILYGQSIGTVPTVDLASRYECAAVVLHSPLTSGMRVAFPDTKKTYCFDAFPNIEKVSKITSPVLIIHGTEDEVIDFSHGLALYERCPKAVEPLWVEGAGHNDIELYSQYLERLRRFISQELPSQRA

Target	log2 fold change (erlotinib)	log2 fold change [1]	log2 fold change [2]	log2 fold change [3]	log2 fold change [4]	log2 fold change [5]	log2 fold change [6]	log2 fold change [7]	log2 fold change [8]	log2 fold change (IRAK-1-4 Inhibitor I)	log2 fold change (ibrutinib)	log2 fold change [9]	log2 fold change (ralimetinib)	log2 fold change [10]	log2 fold change [11]	log2 fold change [12]	log2 fold change [13]	log2 fold change [14]	log2 fold change [15]	log2 fold change [16]
ALDH1B1 (UniProt P30837)	-0.064	0.027	-0.035	-0.004	0.031	0.009	0.262 (active)	-0.025	0.048	0.038	0.008	0.086	0.019	0.02	0.056	-0.024	-0.005	-0.018	-0.014	-0.018
AMMECR1 (UniProt Q9Y4X0)	0.007	0.003	0.019	-0.045	0.004	-0.009	-0.001	0.009	0.019	0.002	-0.021	-0.008	0.006	-0.016	0.014	0.009	-0.01	-0.003	-0.027	-0.039
AGL (UniProt P35573)	0.007	0.002	0.003	-0.021	-0.01	0.008	-0.035	-0.017	-0.006	0.001	-0.007	0.01	0.048	0.018	-0.006	-0.004	0.021	-0.017	0	0.027
AP4B1 (UniProt Q9Y6B7)	0.021	-0.038	0.016	0.096	0.038	0.019	-0.022	-0.018	0.188	0.013	-0.028	-0.048	-0.044	0	0.034	0.003	-0.027	-0.02	-0.041	-0.041
ASPH (UniProt Q12797)	0.003	-0.028	-0.013	0.075	-0.011	0.006	-0.022	-0.011	0.01	-0.016	0.015	-0.004	-0.006	-0.001	-0.028	0.052	0.076	-0.025	0.025	0
ACLY (UniProt P53396)	-0.006	0.037	-0.018	-0.013	-0.011	-0.016	-0.018	0.002	0.019	-0.01	-0.002	0.003	0.001	-0.011	0.02	-0.02	0.014	-0.014	-0.012	0.054
ABHD17A isoform 2 (UniProt Q96GS6)	-0.016	-0.046	0.081	0.025	0.022	-0.009	-0.07	-0.023	0.025	0.006	-0.03	0.011	0.039	-0.035	0.032	-0.042	-0.065	-0.023	-0.097	-0.098
ACBD6 (UniProt Q9BR61)	0.013	-0.059	0.029	0.024	-0.032	-0.014	-0.075	-0.044	-0.01	0.019	0.007	0.038	0.012	-0.039	0.002	0.034	0.001	0.062	0.027	-0.057
APEX1 (UniProt P27695)	0.026	0.011	-0.011	0.016	0	0.004	-0.072	0	0.003	-0.007	0.048	-0.001	-0.014	0.026	0.006	0.001	-0.02	-0.011	0.01	0.019
ABCF2 isoform 2 (UniProt Q9UG63)	0.046	-0.029	-0.049	-0.025	0.01	0.018	-0.042	0.049	0.016	-0.047	-0.012	0.013	0.059	0.003	0.01	0.007	-0.008	-0.013	0.021	0.012
ACSL4 (UniProt O60488)	0.004	-0.074	-0.053	0.062	0.022	-0.014	-0.032	-0.065	-0.007	0.04	0.035	-0.012	0.051	-0.022	-0.015	0.027	-0.079	-0.044	0.052	0.021
ARHGAP21 (UniProt Q5T5U3)	-0.013	-0.182	-0.025	-0.098	-0.214	-0.018	-0.137	-0.118	-0.018	0.056	0.016	0.047	0.017	-0.047	0.022	0.077	-0.053	0.062	0.052	-0.015
AP3D1 isoform 5 (UniProt O14617)	-0.013	-0.004	-0.006	0.011	0.001	-0.007	-0.015	-0.015	-0.001	-0.003	0.033	-0.012	0.028	-0.012	-0.007	-0.014	-0.024	0.011	0.01	0.006
ASCC2 (UniProt Q9H1I8)	0.04	-0.106	-0.077	0.083	0.029	-0.016	-0.048	-0.054	0.037	-0.042	-0.328 (active)	0.029	0.057	-0.041	0.012	0.004	0.02	0.01	0.064	-0.01
AKR1C3 (UniProt P42330)	0.002	0.023	-0.1	0.029	0.008	0.3 (active)	0.024	0.05	0.029	-0.017	-0.033	0.016	-0.028	-0.003	-0.039	0.011	0.247 (active)	0.02	-0.035	0.001
ACACB (UniProt O00763)	0.042	0.097	-0.025	0.018	-0.02	-0.01	-0.008	-0.005	0.015	0.025	0.051	0.018	0.069	0.032	0.014	-0.036	0.015	0.021	0.052	0.022
